From ChEMBL document CHEMBL4513216, “Probing the Open Global Health Chemical Diversity Library for Multistage-Active Starting Points for Next-Generation Antimalarials” (ACS Infect Dis, 2020)
The whole screen tested about 65,000 compounds, of which about 2,100 (3.2%) showed an effect of 50% or more. The median lay at about -52%. Shown is part of a subset that was picked to be rich in strong results.

These molecules were tested on Plasmodium falciparum (assay: Screen against P. falciparum Asexual Blood Stage (ABS), at 5uM). Conditions: tested at 5 uM.
Type: functional, Dd2

Compound	INHIBITION [%]
CC(Cn1cccn1)NCCCc1nc(-c2cccs2)no1 (configuration not stated)	67.8
CCSc1cncc(NCc2ccc(N3CCNC(=O)C3)cc2)n1	38.9
CCN(CC)c1nc2ccsc2c(=O)n1CCC(=O)NCc1ccco1	-83
CC(C)N(C)C(=O)c1ccc(CNc2ccncc2Cl)cc1	24.6
Cc1n[nH]c(C)c1C1COCCN1C(=O)c1ccccc1 (configuration not stated)	-119
CC(c1ccccc1)N1CCC(NC(=O)CCc2ccsc2)CC1 (configuration not stated)	54.8
CN(C)CC(C)(C)CN1CCC(c2ccnc(-c3cccc(O)c3)c2)C1 (configuration not stated)	69.5
Cc1cc(N2CCC(Cc3ccccc3)CC2)nc(-c2ccncc2)n1	-64.9
O=C(CN1CCCC1c1cccs1)N1CCc2sccc2C1 (configuration not stated)	3.62
Cc1cc(CNC(=O)NCC(O)c2cccc(C(F)(F)F)c2)no1 (configuration not stated)	-34.1
NCC1Cc2cc(F)cc(-c3cnccn3)c2O1 (configuration not stated)	19.1
CC(C)(C)OC(=O)NC(C)(C(N)=O)c1cccc(Cl)c1 (configuration not stated)	-135
Fc1ccc(C2(NCc3ccccc3)CCOCC2)cc1	64.2
Cc1ccccc1C(=O)N1C[C@@H]2C(CN(C)CCc3ccccn3)[C@@H]2C1 (some centres not stated)	-14.6
COCc1ncn2c1CN(C(=O)Nc1cccc(OC)c1)CC2	-101
CC(C)CC(=O)N1CCC2(CC1)COCCN2Cc1ccc(F)cc1	-3.2
CCC(CNC(=O)c1ccc(Br)o1)N1CCc2ccccc2C1 (configuration not stated)	16.3
CN1[C@H](CN2CCCC2)C[C@@H]2CN(Cc3ccoc3)CC[C@@H]21	58.5
Cn1cc(-c2cnc3n2CCC32CCN(S(=O)(=O)C3CC3)CC2)cn1	-61.5
COc1ccc(CN2C[C@H]3CN(c4ccsc4)C(=O)[C@H]3C2)cc1	-68.6
NC(=O)c1c(-c2ccc(Cl)cc2Cl)csc1NC(=O)CCCC(=O)O	-162
Cc1ccc(-c2noc(CN3CCn4c(nnc4C4CC4)C3)n2)cc1	-44.9

Compound	INHIBITION [%]
Cc1ccc(CN2CCC3(CC(=O)N(c4ccc5c(c4)OCO5)C3)C2)o1 (configuration not stated)	-11.7
CCc1cnc(CNC(=O)NCCc2ccc(O)cc2)s1	-13.3
O=C(NC1CC1)[C@H]1C[C@H]2OCC[C@H]2N(CC2CC2)C1	-28.3
CNc1cncc(C2CCCN2Cc2ccn(C)n2)n1 (configuration not stated)	-1.9
COCCN1CCOCC12CCN(c1nccs1)CC2	-151
c1cnc(N2CCC3(CCN(CC4CCOCC4)CC3)C2)nc1	-30.1
Cc1ccc(CN2CCC3(CCCN(C(=O)N(C)C)C3)C2)cc1 (configuration not stated)	-59.2
CC(NC(=O)NCCCN(C)S(C)(=O)=O)c1ccc(Cl)cc1 (configuration not stated)	-42.6
CC(=O)N1CCCC1c1cccc(NCc2ccccc2F)n1 (configuration not stated)	-133
CN(C)CC(=O)N1CC2(CCN(C(=O)Nc3ccccc3)C2)C1	50
COc1ccc(C(C)N(C)Cc2nc3c(cnn3C)c(=O)[nH]2)cc1 (configuration not stated)	57.6
Cc1noc([C@@H]2CC[C@@H]3[C@@H](CCN3c3nnc(C)s3)O2)n1	-97.1
Cc1ccc(CN(Cc2ncc[nH]2)C2CC(C)(C)NC(C)(C)C2)o1	-15.9
O=C(CC1CN(Cc2ccccc2)CCO1)NCCN1CCOCC1 (configuration not stated)	-108
N[C@H]1CCCN(S(=O)(=O)c2ccc(C(=O)NCC(F)F)cc2)C1	-117
Cc1nn(C)c(N2CCOCC2)c1CNCc1ccc2c(c1)OCO2	64.5
Cc1cnn(CCNCC(O)COc2ccc(F)cc2)c1 (configuration not stated)	47.3
CC(C)Cn1nc(-c2ccc(C(=O)O)cc2)cc1-c1ccc(F)cc1	-57.3
CC(C)N1CCCC(Cc2cncc(Br)c2)CC1 (configuration not stated)	-20.1
CC(C)Nc1nc(N2CCCC2)nc2c1CN(c1ncc(F)cn1)CC2	23.3
CCN1CCC(CNCc2cc(OC)ccc2OC)C1 (configuration not stated)	57.9
Cc1ccc(C)c(OCc2nnc(SCC3CCCN(C)C3)o2)c1 (configuration not stated)	60.3

Compound	INHIBITION [%]
CC(=O)N1CCN(C(=O)CN2CCCC2c2c(C)nn(C)c2C)CC1 (configuration not stated)	-90.6
CN(Cc1cccc(CCN)c1)Cc1cccc2ncccc12	60.4
Cc1ccc2c(c1)C(NCc1nccn1Cc1ccccc1)CCCO2 (configuration not stated)	35.8
Cc1nn(C)c(C)c1-c1ccnc(N(C)Cc2noc(C(C)C)n2)n1	-25.3
COC[C@@]12CCO[C@@H]1CCN(Cc1ccccc1OC)C2	29.7
Cc1ccc(C2CN(c3nnc(C(F)F)s3)CCO2)c(C)c1 (configuration not stated)	-42.4
O=c1n(CCNc2cccc3ccccc23)nc2ccccn12	-149
CC(C)c1cc(NC(=O)c2ccc([S+]([O-])C(C)C)cc2)[nH]n1 (configuration not stated)	-172
Cc1csc(CN2CC[C@H]3O[C@H](C(=O)Nc4cccnc4)CC[C@H]32)n1	-18.1
CN(C)CC1(O)CCN(S(=O)(=O)c2ccc(F)cc2)C1 (configuration not stated)	36.6
COc1cc(-c2ccc(F)c3c2OC(CN)C3)cc(OC)c1OC (configuration not stated)	-12.8
COC(=O)c1ccccc1C(=O)N(CCN(C)C)Cc1sccc1C	18.3
CCC1=NC(SCC(=O)c2ccccc2)c2cc(CC)sc2N1 (configuration not stated)	-23.2
COC(=O)CN1CCN(c2nc3c(s2)c(C)nn3C)C(C)C1=O (configuration not stated)	-88
O=C(O)CC(CC(=O)NCCc1ccsc1)c1cccs1 (configuration not stated)	-112
CCN1CCOCC12CCN(c1nccs1)CC2	-144
OCCCNc1nc(O)c2c(n1)-c1ccccc1CC21CCCCC1	4.32
Cc1c(Cc2ccccc2)c(O)nc2nc(N3CCOCC3)nn12	-56.2
O=C(NCC1CCS(=O)(=O)C1)c1ccco1 (configuration not stated)	-48
O=C(CCC(=O)N1CCCC1c1cccs1)N1CCc2sccc2C1 (configuration not stated)	-117
COc1cc(CNCc2ccnc(N3CCOCC3)c2)cc(OC)c1	-50.4
CCCN1Cc2ccccc2NC(=O)C12CCNC2 (configuration not stated)	-23.5

Compound	INHIBITION [%]
COCCOCC1(CNCc2ccc(OC)cc2)C[C@@H](O)[C@@H](O)C1 (some centres not stated)	-77.3
O=C1NC(c2ccccc2)=N[C@@]12CC[C@@H]1CN(Cc3ccncc3)C[C@@H]12	15.3
Clc1cccnc1N1CCC(C2CCN(Cc3cccnc3)CC2)C1 (configuration not stated)	-49.5
Fc1ccc(CN2CCCCC2Cn2cncn2)c2ncccc12 (configuration not stated)	65.8
CN(CCc1ncnn1C1Cc2ccccc2C1)C1CCS(=O)(=O)C1 (configuration not stated)	-63.2
Cc1cccc(Nc2cc(C)nc(C3CCN(C(C)C)C3)n2)n1 (configuration not stated)	-36.6
CCCC(C)NCc1cccnc1N1CCN(c2ccccn2)CC1 (configuration not stated)	51.4
CNc1cc(C)nc(C2COCCN2Cc2csc(C)n2)n1 (configuration not stated)	-146
CC(C)CCN1CCc2[nH]nc(C(=O)N3CC=CC3)c2C1	-95.1
Cn1cnc2c1C(COCc1ccccc1)N(Cc1cccnc1)CC2 (configuration not stated)	36.7
CN(C(=O)CSc1ncc[nH]1)C1CC1	-11.8
CN(CCc1ccncc1)Cc1c(C2CCCC2)[nH]c2ncccc12	-56.1
CN(C)c1nc2c(c(N(C)Cc3n[nH]c4c3CCCCC4)n1)CCNC2	40
c1ccc(N2CCCC2)c(NCc2ccncc2)c1	-27.2
Cc1noc(C)c1CN1CCN(c2ccnc(-c3ccccc3)n2)CC1	-33.7
CCCc1cncnc1N1CCC2(CCC(=O)N(C3CCCC3)C2)CC1	29.3
Cc1ccc(-c2nnc(CN3CCc4nn(C)c(=O)cc4C3)o2)cc1	-38.4
CC1(C(=O)NCCc2ccc(F)cc2)CCOCC1	-16.2
CCN1CCO[C@]2(CCC[C@H]2COCc2csc(C)n2)C1	57.7
c1ccc(C2CCCN(c3ncnc4c3CCNC4)CC2)cc1 (configuration not stated)	61.2
CCCn1cc(-c2cc(-c3cc(CC)n[nH]3)c(C#N)c(N)n2)c(C)n1	-20.1
O=C(c1cccnc1)N1CCC2(CCN(C(=O)N3CCCC3)CC2)C1	-71.7

Compound	INHIBITION [%]
CSCCCNC(=O)C(c1ccccc1C)N(C)C (configuration not stated)	-35.8
Cc1nc(COCc2cnc3n2CCN(C)C3C)cs1 (configuration not stated)	-63.4
COCCNC(=O)c1cc(C(C)C)nc(N2CCCCC2)n1	-39.9
OCCNc1nccc(-c2c[nH]nc2-c2ccncc2)n1	-56.1
c1ccc2c(c1)CCN(c1nc(-c3ccncc3)nc3c1CCNC3)C2	61.6
Cc1nccn1CCC1CCCCN1Cc1cccc(CCN)c1 (configuration not stated)	59.8
CNc1cc2c(nn1)CCN(C(=O)c1ccc3c(c1)OCO3)C2	-135
Cc1cccc(C2(C(=O)NCC3CN(C)CCO3)CC2)c1 (configuration not stated)	0.579
COCC(=O)N1CCC2(CC1)CC(COC)N(Cc1ccccn1)C2 (configuration not stated)	-56
O=C(CSCC1CC1)N1CCCN(c2ccc(F)cc2)CC1	-42.8
Cn1ccnc1CN1CCC2(COCCN(S(=O)(=O)C3CC3)C2)C1 (configuration not stated)	-106
O=C(N[C@]12CC1CN(C(=O)c1ccco1)C2)c1cccc(F)c1 (some centres not stated)	27.4
c1cc(CN2CCCC3(COCCN(Cc4c[nH]nn4)C3)C2)cs1 (configuration not stated)	27.7
COc1cccc(-c2cc(NCCN(C)C)nc3[nH]ccc23)n1	53.1
O=C([C@H]1CCCO1)N1CCOC2(CCCN(c3ncccc3F)C2)C1 (some centres not stated)	-9.29
O[C@@H]1C[C@H]2CN(Cc3ccccc3)[C@H](Cc3ccccc3)CN2C1	69.1
CC(C)c1nsc(N2CCCOCC2)n1	-47.6
COCC(=O)NCC1CCCN(Cc2cc3ccccc3[nH]2)C1 (configuration not stated)	-18.1
c1cnc2c(c1)cc([C@H]1CCCO1)n2CCN1CCCCC1	25.8
